# Measurements taken from PubChem BioAssay (NCI).
# Compounds without any hit were thinned out: in the full panel of roughly 83,000, 20% have a hit.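 96-well plates, one dose, 48 hours. Percent growth reported; active if below 10.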 Unmarked numbers belong to inactive results. Activity calls are given as the source filed them.
# Tested on: OVCAR-4 ovarian
# Test: NCI-60 one-dose screen, 48 h (100 = growth as untreated, 0 = no growth, -100 = all killed)
# Conditions: 10 µM
# Method: Growth inhibition of the OVCAR-4 human tumor cell line is measured as a screen for anti-cancer activity. Cells are grown in 96 well plates and exposed to the test compound for 48 hours. Compounds are tested at a single concentration, which is 10^-5 M for most compounds. The reported endpoint is percent growth (GI% or GIPRCNT), where numbers from 0 - 100% represent growth inhibition, and numbers from -100% - 0 represent cell death. For example, a value of 40 represents 60% growth inhibition. A value of 0 means no net growth occurred over the course of the experiment. A value of -40 indicates 40% of cells at the beginning of the experiment died by the end of the experiment. A value of -100 means all cells are dead at the end of the experiment.
# NCI-60 Human Tumor Cell Lines Screen was performed using the standard one-dose NCI protocol, which is described in more detail at https://dtp.cancer.gov/discovery_development/nci-60/default.htm.
# Compounds with GIPRCNT values below 10 were considered active. Activity score was based on GIPRCNT using the following formula: […]
# Score is 0 for GIPRCNT values of 100 or above, 50 for GIPRCNT values of 0, and 100 for GIPRCNT values of -100.
row,Compound,growth
1,COC(=O)Nc1nc2ccc(C(=O)c3cccs3)cc2[nH]1,36.3%
2,COCCCNC(=O)c1nnn2c1nc(N)c1cc(Cl)ccc12,90.7%
3,O=[N+]([O-])c1ccc(Cl)c(S(=O)(=O)O)c1,111%
4,COC(=O)CCCCC1=CCC2C(=O)C=C(O)C2C1 (stereo not given),103%
5,O=C(CCl)Nc1ccc2c(c1)C(=O)c1ccc(NC(=O)CCl)cc1C2=O,-43% (active)
6,C=C1CC/C=C(\C)C(=O)C[C@@H]2[C@@H]1CC2(C)C,110%
7,Cc1cc2nc(CC(=O)c3cccc([N+](=O)[O-])c3)c(=O)[nH]c2cc1C,89.4%
8,COCCCC/C(=N\OCCN)c1ccc(C(F)(F)F)cc1,110%
9,CN(C)c1ccc2nc3ccc(=N)cc-3sc2c1,-8.03% (active)
10,CCOC(=O)C1=C(Nc2ccc(Br)cc2)C(=O)N(CC)C1,93.7%
11,CC(=O)OCCC(C)CCC=C(C)C (stereo not given),107%
12,CN(C)c1ccc(CNC(C(=O)c2ccccc2)c2ccccc2)cc1 (stereo not given),99.1%
13,O=C(O)[C@@H]1[C@H]2C[C@H]3c4[nH]c5ccccc5c4CCN3C[C@@H]2CC[C@@H]1O,103%
14,COC(=O)c1cccnc1,110%
15,CC(=O)OC1CC2C(C)(C)OC3CC(=O)OCC32C2CCC3(C)C(=CCC3c3ccoc3)C12C (stereo not given),105%
16,CC1=CC(C)(C)NC(=S)N1c1ccc(S(=O)(=O)O)c2cccc(S(=O)(=O)O)c12,117%
17,C/C(=N\NC(=O)c1ccccc1N)c1ccccc1O,6.68% (active)
18,O=C(O)CCCCNC(=O)c1ccccc1,108%
19,CCOc1ccccc1/C=N/Nc1nc2ccccc2o1,41.9%
20,COc1ccc(OC)c(/C=C2\CCc3ccccc3C2=O)c1,70.9%

row,Compound,growth
1,CC1(C(N)=O)CCC(C(=O)O)C1(C)C (stereo not given),102%
2,CC1(C)N=C(N)N=C(N)N1c1cccc(Br)c1,49.7%
3,COC(=O)c1ccc(NC(=O)CCl)cc1,95.4%
4,Cc1cc(C(O)(c2ccc(Nc3ccccc3)cc2)c2ccc(Nc3ccc(S(=O)(=O)O)cc3)cc2)ccc1N (stereo not given),-5.82% (active)
5,OC1OC(COC(c2ccccc2)(c2ccccc2)c2ccccc2)C(O)C(O)C1O (stereo not given),84.1%
6,O=[N+]([O-])c1cccc(C(F)(F)F)c1,103%
7,CC(O)COc1ccc(-c2ccccc2)cc1 (stereo not given),111%
8,CCCCNC(=O)C(=O)NCCCC,108%
9,O=[N+]([O-])c1cccc2nsnc12,114%
10,O=S(=O)(Cc1ccccc1)c1ccccc1,98.1%
11,C=CC(O)CCC (stereo not given),95.6%
12,C[C@]12CC[C@@H]3c4ccc(OCC(=O)O)cc4CC[C@H]3[C@@H]1CCC2=O,95.8%
13,CCn1c(=O)n(C)c2c(=O)n(C)c(=O)n(C)c21,111%
14,CCCCCC(C)(CC(=O)O)CC(=O)O,104%
15,CC(=O)c1cc2c(cc1F)C(C)(C)CCC2(C)C,103%
16,Cc1ccc(CCCC(=O)O)c(C)c1,97.6%
17,O=C(CS)Nc1ccc2ccccc2c1,116%
18,CC1SC(N)=NC1=O (stereo not given),117%
19,CCN(CC)C(=O)/C=C(/C)c1ccccc1,92.7%
20,C/C(=N/NC(N)=O)c1ccco1,110%
